Changes are numbered by the printed parent chain.

The values below come from publication PMC9838217, “Structure of SALL4 zinc finger domain reveals link between AT-rich DNA binding and Okihiro syndrome”.

Common to all, as to test: HT-SELEX; high values mean tight binding
Common to all, as to settings: protein: recombinant; vector His6-GST; dsDNA, one strand shown

One assay addresses T1, SALL4 ZFC4 WT (HT-SELEX) (Mus musculus, UniProt Q8BX22 870-940).
T1 sequence: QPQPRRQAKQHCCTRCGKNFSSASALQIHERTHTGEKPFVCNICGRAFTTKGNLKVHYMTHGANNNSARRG
The essentials: (§1)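 Each canonical k-mer's binding signal is its read fraction expressed as fold change over the initial random library. Reads came from MiSeq sequencing, scanned for 6-mers, after up to 6 triplicate cycles in which purified recombinant mouse SALL4 zinc finger cluster 4 (residues 870–940, 1 µg) bound library DNA (1.5 µg first cycle, 200 ng later) in 100 µl of 10 mM Tris–HCl pH 7.5, 50 mM NaCl, poly(dI-dC), DTT for 10 min at room temperature. Complexes were then Ni2+ bead-captured, washed, PCR-amplified and reselected.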

Assay [1] has as its target T2, SALL4 ZFC4 R900W (HT-SELEX) (Mus musculus, UniProt Q8BX22 870-940, R900W).
T2 sequence: T1 sequence with R31W
The essentials: as §1

The target of assay [2] is T3, SALL4 ZFC4 G921D (HT-SELEX) (Mus musculus, UniProt Q8BX22 870-940, G921D).
T3 sequence: T1 sequence with G52D
The essentials:
as §1

Take AGCTCC: the figures for the binding signal (in the assay with SALL4 ZFC4 WT (HT-SELEX); in assay [1]; in assay [2]) were 0.365 ± 0.00759 fold-change vs cycle 0, 0.455 ± 0.0186 fold-change vs cycle 0 and 0.588 ± 0.0519 fold-change vs cycle 0, respectively.

Turning to CAATTG, the binding signal with SALL4 ZFC4 WT (HT-SELEX) was 1.09 ± 0.0289 fold-change vs cycle 0; in assay [1] it was 1.247 ± 0.0104 fold-change vs cycle 0; in assay [2] it was 1.28 ± 0.0217 fold-change vs cycle 0.

AGAAAA: the binding signal in the assay with SALL4 ZFC4 WT (HT-SELEX) turned out to be 1.83 ± 0.0887 fold-change vs cycle 0; in assay [1], 1.85 ± 0.0773 fold-change vs cycle 0; in assay [2], 1.63 ± 0.11 fold-change vs cycle 0.

Take AGATAA: the binding signal in the assay with SALL4 ZFC4 WT (HT-SELEX) amounted to 2.16 ± 0.129 fold-change vs cycle 0; in assay [1], 2.17 ± 0.195 fold-change vs cycle 0; in assay [2] it was 1.87 ± 0.206 fold-change vs cycle 0.

On to CGTGAG, for which the values for the binding signal (in the assay with SALL4 ZFC4 WT (HT-SELEX); in assay [1]; in assay [2]) were 0.437 ± 0.0456 fold-change vs cycle 0, 0.501 ± 0.006 fold-change vs cycle 0 and 0.607 ± 0.0306 fold-change vs cycle 0, respectively.

As for GTATAC, the binding signal with SALL4 ZFC4 WT (HT-SELEX) came to 1.25 ± 0.0389 fold-change vs cycle 0; in assay [1], 1.39 ± 0.0328 fold-change vs cycle 0; in assay [2], 1.34 ± 0.0932 fold-change vs cycle 0.

In the case of ATTCCG, the binding signal is 0.646 ± 0.0192 fold-change vs cycle 0 in the assay with SALL4 ZFC4 WT (HT-SELEX), 0.697 ± 0.0273 fold-change vs cycle 0 in assay [1] and 0.798 ± 0.0236 fold-change vs cycle 0 in assay [2].

In the case of ACGTTC, the binding signal amounted to 0.7 ± 0.0339 fold-change vs cycle 0 in the assay with SALL4 ZFC4 WT (HT-SELEX), 0.844 ± 0.024 fold-change vs cycle 0 in assay [1] and 0.8714 ± 0.00795 fold-change vs cycle 0 in assay [2].

For the sequence CTCTAC, the results for the binding signal (with SALL4 ZFC4 WT (HT-SELEX); in assay [1]; in assay [2]) were 0.799 ± 0.0191 fold-change vs cycle 0, 0.917 ± 0.016 fold-change vs cycle 0 and 0.954 ± 0.0195 fold-change vs cycle 0, respectively.

ATCATC: the binding signal was found to be 1.5 ± 0.034 fold-change vs cycle 0 in the assay with SALL4 ZFC4 WT (HT-SELEX), 1.56 ± 0.0669 fold-change vs cycle 0 in assay [1] and 1.49 ± 0.0918 fold-change vs cycle 0 in assay [2].

Regarding AGATAT, the binding signal in the assay with SALL4 ZFC4 WT (HT-SELEX) was 2.61 ± 0.24 fold-change vs cycle 0; in assay [1], 2.08 ± 0.11 fold-change vs cycle 0; in assay [2], 1.86 ± 0.213 fold-change vs cycle 0.

On to CATTTC, for which the binding signal with SALL4 ZFC4 WT (HT-SELEX) is 1.25 ± 0.0444 fold-change vs cycle 0; in assay [1] it was 1.26 ± 0.0656 fold-change vs cycle 0; in assay [2] it was 1.23 ± 0.0622 fold-change vs cycle 0.

For the sequence ATGCCA, the binding signal was found to be 0.517 ± 0.0281 fold-change vs cycle 0 in the assay with SALL4 ZFC4 WT (HT-SELEX), 0.565 ± 0.0177 fold-change vs cycle 0 in assay [1] and 0.695 ± 0.0326 fold-change vs cycle 0 in assay [2].

Regarding TCCCAA, the binding signal with SALL4 ZFC4 WT (HT-SELEX) stood at 0.743 ± 0.0235 fold-change vs cycle 0; in assay [1], 0.826 ± 0.0256 fold-change vs cycle 0; in assay [2] it was 0.872 ± 0.0393 fold-change vs cycle 0.

As to GTTGAA, the binding signal was 1.18 ± 0.0583 fold-change vs cycle 0 with SALL4 ZFC4 WT (HT-SELEX), 1.34 ± 0.0591 fold-change vs cycle 0 in assay [1] and 1.3 ± 0.109 fold-change vs cycle 0 in assay [2].

Turning to CAAGAC, the figures for the binding signal (in the assay with SALL4 ZFC4 WT (HT-SELEX); in assay [1]; in assay [2]) were 0.74 ± 0.0108 fold-change vs cycle 0, 0.856 ± 0.0182 fold-change vs cycle 0 and 0.905 ± 0.036 fold-change vs cycle 0, respectively.

On to CAGTAG, for which the binding signal worked out at 0.806 ± 0.0679 fold-change vs cycle 0 with SALL4 ZFC4 WT (HT-SELEX), 0.908 ± 0.0926 fold-change vs cycle 0 in assay [1] and 0.954 ± 0.0684 fold-change vs cycle 0 in assay [2].

Regarding TGCGAA, the results for the binding signal (with SALL4 ZFC4 WT (HT-SELEX); in assay [1]; in assay [2]) were 0.447 ± 0.0325 fold-change vs cycle 0, 0.488 ± 0.0122 fold-change vs cycle 0 and 0.618 ± 0.0628 fold-change vs cycle 0, respectively.

For the sequence AGTCCG, the binding signal was 0.333 ± 0.0345 fold-change vs cycle 0 with SALL4 ZFC4 WT (HT-SELEX), 0.404 ± 0.0391 fold-change vs cycle 0 in assay [1] and 0.533 ± 0.0458 fold-change vs cycle 0 in assay [2].

Consider ACCGTG, for which the binding signal with SALL4 ZFC4 WT (HT-SELEX) turned out to be 0.361 ± 0.00928 fold-change vs cycle 0; in assay [1], 0.456 ± 0.013 fold-change vs cycle 0; in assay [2] it was 0.547 ± 0.0682 fold-change vs cycle 0.

Turning to GCCTAA, the values for the binding signal (with SALL4 ZFC4 WT (HT-SELEX); in assay [1]; in assay [2]) were 0.547 ± 0.0354 fold-change vs cycle 0, 0.643 ± 0.0255 fold-change vs cycle 0 and 0.746 ± 0.0372 fold-change vs cycle 0, respectively.

Consider ATGTCC, for which the results for the binding signal (with SALL4 ZFC4 WT (HT-SELEX); in assay [1]; in assay [2]) were 0.723 ± 0.0385 fold-change vs cycle 0, 0.831 ± 0.0392 fold-change vs cycle 0 and 0.904 ± 0.0203 fold-change vs cycle 0, respectively.

As to AATTGC, the binding signal with SALL4 ZFC4 WT (HT-SELEX) came to 0.939 ± 0.042 fold-change vs cycle 0; in assay [1], 0.962 ± 0.0218 fold-change vs cycle 0; in assay [2], 1.04 ± 0.0209 fold-change vs cycle 0.

Turning to ACTGCT, the binding signal was found to be 0.712 ± 0.054 fold-change vs cycle 0 with SALL4 ZFC4 WT (HT-SELEX), 0.797 ± 0.0817 fold-change vs cycle 0 in assay [1] and 0.89 ± 0.0309 fold-change vs cycle 0 in assay [2].

CCTCGA: the binding signal with SALL4 ZFC4 WT (HT-SELEX) was 0.415 ± 0.0275 fold-change vs cycle 0; in assay [1], 0.51 ± 0.0259 fold-change vs cycle 0; in assay [2], 0.594 ± 0.0635 fold-change vs cycle 0.

Take ACGGAC: the binding signal in the assay with SALL4 ZFC4 WT (HT-SELEX) is 0.337 ± 0.0313 fold-change vs cycle 0; in assay [1] it was 0.425 ± 0.0312 fold-change vs cycle 0; in assay [2] it was 0.526 ± 0.0575 fold-change vs cycle 0.

As for ACGGAA, the binding signal with SALL4 ZFC4 WT (HT-SELEX) stood at 0.706 ± 0.0319 fold-change vs cycle 0; in assay [1], 0.803 ± 0.0284 fold-change vs cycle 0; in assay [2], 0.868 ± 0.0441 fold-change vs cycle 0.

Regarding ATCTTG, the binding signal with SALL4 ZFC4 WT (HT-SELEX) amounted to 1.3 ± 0.0534 fold-change vs cycle 0; in assay [1] it was 1.44 ± 0.0813 fold-change vs cycle 0; in assay [2], 1.38 ± 0.0795 fold-change vs cycle 0.

Turning to AGGACC, the figures for the binding signal (with SALL4 ZFC4 WT (HT-SELEX); in assay [1]; in assay [2]) were 0.441 ± 0.038 fold-change vs cycle 0, 0.54 ± 0.0359 fold-change vs cycle 0 and 0.632 ± 0.0389 fold-change vs cycle 0, respectively.

Take ACACCG: the binding signal stood at 0.325 ± 0.0278 fold-change vs cycle 0 with SALL4 ZFC4 WT (HT-SELEX), 0.384 ± 0.0241 fold-change vs cycle 0 in assay [1] and 0.5 ± 0.0673 fold-change vs cycle 0 in assay [2].
